These results are taken from PubChem BioAssay (NCI).

About 83,000 compounds went through this panel and 20% of them were active in at least one assay; those are over-represented in the sample as a whole.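 Testing used 96-well plates and a 48-hour single-concentration exposure. Example: -40 means 40% of the starting cells died.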 Calls of active or inactive are those of the source. Rule for the calls: active = growth percent below 10; inactive = the rest.

This experiment concerns HL-60(TB) leukemia. The experiment can be described thus: NCI-60 one-dose screen, 48 h (100 = growth as untreated, 0 = no growth, -100 = all killed). The following applies: 10 µM unless noted.
`O=C1NCCS(=O)(=O)/C1=C\C=C\c1cccc(C(F)(F)F)c1`: the growth is 1.71% (active).

Turning to `COc1ccc(C2CC(c3cccs3)=NN2c2ccc(S(=O)(=O)NC(=O)NCc3cccc(OC)c3)cc2)cc1` (stereo not given), the growth was 103% (inactive).

For `CCCCN1CCCC[C@@H]1C(=O)N[C@H](C(=O)N(C)[C@H](CCc1nc(C(=O)N[C@@H](Cc2ccccc2)C[C@H](C)C(=O)OC)cs1)C(C)C)C(C)C`, the growth was 5.08% (active).

Regarding `Cn1cc(-c2csc(-c3cn(CCCN4CCCCC4)c4ccccc34)n2)c2cccnc21`, the growth is -65.2% (active).

As to `COc1cc(C(=O)NNC(=O)c2ccccc2O)cc(OC)c1OC`, the growth is 80.4% (inactive).

Turning to `C=C1C(=O)O[C@H]2[C@H]1CC/C(COC(=O)/C=C\C(=O)NCc1ccc(Cn3c(=O)sn(CCCCl)c3=O)cc1)=C\CC[C@@]1(C)O[C@@H]21`, the growth is 10.8% (inactive).

With `Cc1nn(-c2ccccc2)c2nc3nc4c(c(N)c3c(-c3ccc(Cl)cc3)c12)CCC4`, the growth is 102% (inactive).

Take `O=C(Nc1cccc(Cl)c1)Nc1cccc(Cl)c1`: the growth was 43.9% (inactive).

For `COc1c(F)cc(-n2c(C(=O)N3CC(F)C3)cc3cccnc32)cc1F`, the growth is 98.3% (inactive).

Regarding `CN1CCN(Cc2ccc(NC(=O)c3cncc(C#Cc4cncn5ccnc45)c3)cc2C(F)(F)F)CC1`, the growth was 20.2% (inactive).

As to `CCOC(=O)C1=C(N)Oc2c(sc3c(C)cccc23)C1c1ccc(F)cc1` (stereo not given), the growth was -39.3% (active).

`Nn1c(SCC(=O)Nc2ccc(Cl)cc2)nnc1-c1cc(F)c(Cl)cc1Cl`: the growth is 84.5% (inactive).

Take `CCOC(=O)C#Cc1c(C(=O)OCC)nnn1Cc1ccc([N+](=O)[O-])cc1`: the growth is 55.4% (inactive).

As to `COc1cc2c(cc1OC)[C@H](C(=O)O)[C@@H](c1ccc(OC(C)C)c(OC)c1)N(C)C2=O`, the growth is 94.9% (inactive).

In the case of `C=C1C(=O)O[C@H]2[C@H]1CC/C(COC(=O)NCCCCCCCCNC(=O)OC/C1=C/CC[C@@]3(C)O[C@H]3[C@H]3OC(=O)C(=C)[C@@H]3CC1)=C\CC[C@@]1(C)O[C@@H]21`, the growth is -50.2% (active).

For the compound `O=S(=O)(NCCCNc1nccc(-c2c(-c3ccc(F)c(O)c3)nc3sccn23)n1)c1ccc(F)cc1`, the growth is -54.8% (active).

On to `COc1cc(/C=N/Nc2ccc(Br)cc2)cc(OC)c1OC`, for which the growth is 33% (inactive).

Take `Nc1ncnc(N)c1NC(=O)c1ccc(OCc2ccccc2)cc1`: the growth is 108% (inactive).

For `O=C(/C=C\c1cccc([N+](=O)[O-])c1)c1ccccc1`, the growth is -43.8% (active).

On to `O=C(NCCNCCO)c1cc([N+](=O)[O-])cc([N+](=O)[O-])c1O`, for which the growth was 102% (inactive).

Regarding `CC(=O)O[C@@H]1C[C@]2(C(C)C)O[C@@]1(C)[C@@H]1CCC(C)=C1[C@@H]2OC(=O)/C=C/c1ccccc1`, the growth is 78.8% (inactive).

On to `N#CC1(O)CCCCC1`, for which the growth is 104% (inactive).

As to `CCSc1ncnc2c1ncn2C1OC(CO)C(O)C1O` (stereo not given), the growth was 20.2% (inactive).

Regarding `COc1ccc(CCN2COc3c([C@@H](C)CCC=C(C)C)ccc(C)c3C2)cc1OC`, the growth was 29.1% (inactive).

As for `Oc1c(C(Nc2ccccn2)c2cccc(Oc3ccccc3)c2)ccc2cccnc12` (stereo not given), the growth is -51.9% (active).

As for `Cc1ccccc1CNC(=O)C1CN(c2ccc(Cl)cc2)N(c2ccc(Cl)cc2)C1=O` (stereo not given), the growth was 94.7% (inactive).

Turning to `O=[N+]([O-])c1cccc(-c2nc3sccn3c2-c2ccnc(NCCCNS(=O)(=O)c3cccc(F)c3)n2)c1`, the growth was -21.5% (active).

On to `CN1CCN(CCC(=O)Nc2cccc(-n3cc(-c4ccncc4)c(-c4ccc(Cl)c(O)c4)n3)c2)CC1`, for which the growth was 5.71% (active).

Turning to `O=[N+]([O-])c1cc([N+](=O)[O-])c(C(F)(F)F)cc1NN=C(c1ccc(O)cc1)c1ccc(O)cc1`, the growth was 103% (inactive).

Regarding `FC(F)(F)c1cccc([Si](F)(c2cccc(C(F)(F)F)c2)c2cccc(C(F)(F)F)c2)c1`, the growth is 80.5% (inactive).

Turning to `COc1nc2c(c(=O)n1C)CN(c1ccccc1)C(=O)C(C)N2` (stereo not given), the growth was 94% (inactive).

`S=C(Cc1ccccc1)N1CCN(c2ccccc2Cl)CC1`: the growth is 92.1% (inactive).

For `CC1=CCC(OC(=O)C(C)(C)CCC(O)(C(=O)OC2(C(C)C)CCC3(C)OC3C2)C(C)C)(C(C)C)CC1` (stereo not given), the growth was -43.1% (active).

Turning to `Fc1cccc(Oc2ccc(Nc3ncnc4ccc(OCCCN5CCOCC5)cc34)cc2Cl)c1`, the growth is 83.6% (inactive).

In the case of `S=c1[nH]nc(-c2cc3ccc2CCc2ccc(cc2)CC3)n1-c1ccccc1`, the growth was 89.7% (inactive).

Turning to `CCN1C(=O)N(CC)C2C1NN=c1s/c(=C\c3cnc(C)n3C)c(=O)n12` (stereo not given), the growth is -33.3% (active).

On to `O=C(CC(CC(=O)c1ccccc1)c1ccccc1O)c1ccccc1`, for which the growth was 96.8% (inactive).

On to `Nc1ccc([N+](=O)[O-])cc1N=C/C=C/c1ccccc1`, for which the growth is 9.14% (active).

For `C=CCCCCCCCCCOC(C)=O`, the growth was 120% (inactive).

`Cc1cccc(/C=N/n2c(-c3ccc(Cl)cc3)nc3c(Br)cc(Br)cc3c2=O)c1`: the growth was 70.8% (inactive).
